{"source": "PubChem BioAssay AID651871", "about": "(Sanford-Burnham Center for Chemical Genomics, 2012)", "tested_on": "HL-1", "test": "protection of cardiomyocytes from stress damage, SAR follow-up, cell-based, panel, H9c2 and HL-1, ATP luminescence, set 2 (AID 651871);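 also: cells exposed to stressor for 2 h before ATP readout; reference of the scale not given here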", "conditions": "H9c2/HL-1 cardiomyocytes, H2O2 oxidative stress; with H2O2, run 1, at 79 µM (top of the series)", "note": "Where “and” joins values, the source holds several entries; their conditions need not be identical. Equal values may be shown once.", "data": [{"smiles": "COc1cc(-c2cc(C(=O)Nc3cccc(C(=O)NCc4ccccc4)c3)c3ccccc3n2)cc(OC)c1OC", "values": [{"measurement": "activity (protection/inhibition)", "result": 34.6, "unit": "%"}]}, {"smiles": "COc1ccc2c(c1OC)C(=O)N1c3ccccc3C(=O)N(Cc3cccc(Cl)c3Cl)C21", "note": "(centres undefined)", "values": [{"measurement": "activity (protection/inhibition)", "result": "-0.863% and -7.11% and 4.56%"}]}, {"smiles": "COc1ccc2nc(-c3cc(OC)c(OC)c(OC)c3)cc(C(=O)NCC(=O)Nc3ccc(C(C)=O)cc3)c2c1", "values": [{"measurement": "activity (protection/inhibition)", "result": "41.2% and 24.9%"}]}, {"smiles": "CCOC(=O)c1cccc(NC(=O)CNC(=O)c2cc(-c3cc(OC)c(OC)c(OC)c3)nc3ccccc23)c1", "values": [{"measurement": "activity (protection/inhibition)", "result": 56.7, "unit": "%"}]}]}
